In the supplement of paper PMC13380429:

The compounds below were run on Vero E6 infected with SARS-CoV-2 (assay: morphology score (similarity to uninfected cells); higher = more like uninfected cells). Conditions: 24 h.

First: COc1cc(N2CCC(N3CCN(C)CC3)CC2)ccc1Nc1ncc(Cl)c(Nc2ccccc2S(=O)(=O)C(C)C)n1 (0.833333 µM)
Second: Cc1cc(C)c(CNC(=O)c2cc(-c3ccc(CN4CCOCC4)cc3)cc3c2cnn3C2CCCC2)c(=O)[nH]1 (10 µM)
The morphology score of the first is higher: 0.115 for the first, -0.13 for the second.

Compared with `COc1nccnc1NS(=O)(=O)c1ccc(N)cc1` [sulfametopyrazine] (10 µM), `Nc1ccc(S(=O)(=O)NC(=O)c2ccccc2)cc1` [sulfabenzamide] (10 µM) is higher in morphology score: -0.162 for the first, 0.0893 for the second.

First: Cn1cnnc1Sc1c([N+](=O)[O-])ncn1C (10 µM)
Second: CC(=O)CCCCn1c(=O)c2c(ncn2C)n(C)c1=O [pentoxifylline] (10 µM)
The morphology score of the first is higher: 0.299 for the first, 0.0323 for the second.

Going from `C[C@]12CCC(=O)C=C1CC[C@@H]1[C@@H]2[C@@H](O)C[C@@]2(C)[C@H]1CC[C@]2(O)C(=O)COP(=O)(O)O` [hydrocortisone-phosphate] (10 µM) to `COc1cccc2c1C(=O)c1c(O)c3c(c(O)c1C2=O)C[C@@](O)(C(C)=O)C[C@@H]3O[C@H]1C[C@H](N)[C@H](O)[C@H](C)O1` [daunorubicin] (10 µM), the morphology score falls from -0.00553 to -0.0163.

First: CCCC[C@@H](NC(=O)[C@@H](Cc1cn(C(=O)OC)c2ccccc12)NC(=O)[C@H](CC(C)(C)C)NC(=O)N1[C@H](C)CCC[C@@H]1C)C(=O)O (10 µM)
Second: CCOC(=O)[C@H](CCc1ccccc1)N[C@@H](C)C(=O)N(CC(=O)O)C1Cc2ccccc2C1 [delapril] (10 µM)
The morphology score of the first is higher: 0.0975 for the first, -0.0271 for the second.

First: Cc1oc2nc3c(c(NC(=O)CN4CCCC4=O)c2c1C)CCCC3 (10 µM)
Second: COc1ccc(-c2csc(NC(=O)[C@H]3CCCCN3S(=O)(=O)c3ccc(C)cc3)n2)cc1 (10 µM)
The morphology score of the first is lower: 0.0552 for the first, 0.424 for the second.

First: Cc1ccc([N+](=O)[O-])cc1S(=O)(=O)N(C)C (10 µM)
Second: Cc1ccc2c(c1CCC(=O)O)CC[C@@H](NS(=O)(=O)c1ccc(Cl)cc1)C2 [terutroban] (10 µM)
The morphology score of the first is lower: 0.0445 for the first, 0.115 for the second.

First: CC(C)[N+](C)(CCC(C(N)=O)(c1ccccc1)c1ccccc1)C(C)C [isopropamide-iodide] (10 µM)
Second: CCC(=O)N[C@@H]1Cc2ccccc2[C@H](c2ccccc2)C1 (10 µM)
The morphology score of the first is higher: 0.192 for the first, -0.0816 for the second.

First: Cc1cccc(C(=O)O)c1O [hydroxytoluic-acid] (10 µM)
Second: CCOCCOc1ccccc1C(N)=O [etosalamide] (10 µM)
The morphology score of the first is lower: -0.137 for the first, 0.0693 for the second.

Compared with `O=Nc1c(-c2c(O)[nH]c3cc(Br)ccc23)[nH]c2ccccc12` [GSK-3-inhibitor-IX] (0.833333 µM), `COc1ccc2[nH]c(C(=O)c3ccccc3)cc2c1` (0.833333 µM) is lower in morphology score: -0.0517 for the first, -0.112 for the second.

Going from `CCC[S+]([O-])c1ccc2[nH]c(NC(=O)OC)nc2c1` (stereo not given) [albendazole-oxide] (10 µM) to `CCCOc1ccc2[nH]cc(C3=CCNCC3)c2n1` (10 µM), the morphology score rises from 0.034 to 0.24.

Compared with `O=C(c1cn(Cc2cncn2Cc2ccc(Br)cc2)cc1-c1cccc2ccccc12)N1CCOCC1` (0.833333 µM), `O=C(NCc1ccc(OC(F)(F)F)cc1)C1c2ccccc2C(=O)N1C1CCOCC1` (stereo not given) (10 µM) is lower in morphology score: 0.342 for the first, -0.0695 for the second.

Going from `C(=C\c1ccccc1)/CN1CCN(CCOC(c2ccccc2)c2ccccc2)CC1` (10 µM) to `OCCN1CCN(CCCN2c3ccccc3C=Cc3ccccc32)CC1` [opipramol] (10 µM), the morphology score falls from 0.33 to 0.237.

Going from `Oc1ccc(-c2nc(-c3ccc(F)cc3)c(-c3ccncc3)[nH]2)cc1` (10 µM) to `CCN(CC)CCN(Cc1ccc(-c2ccc(C(F)(F)F)cc2)cc1)C(=O)Cn1c(SCc2ccc(F)cc2)nc(=O)c2c1CCC2` [darapladib] (0.833333 µM), the morphology score falls from 0.313 to -0.0453.

Compared with `CCC(C)CCCC(=O)N[C@@H](CCN)C(=O)N[C@H](C(=O)N[C@@H](CCN)C(=O)N[C@H]1CCNC(=O)[C@H]([C@@H](C)O)NC(=O)[C@H](CCN)NC(=O)[C@H](CCN)NC(=O)[C@H](CC(C)C)NC(=O)[C@@H](CC(C)C)NC(=O)[C@H](CCN)NC1=O)[C@@H](C)O` (stereo not given in full) [colistin] (10 µM), `C[C@@H](O)[C@H](N)C(=O)N1CCC[C@H]1C(=O)N1CCC[C@H]1C(=O)N[C@H](C(N)=O)[C@@H](C)O` [rapastinel] (10 µM) is lower in morphology score: 0.134 for the first, -0.00969 for the second.

First: O=P1(NCCCl)OCCCN1CCCl (stereo not given) [ifosfamide] (10 µM)
Second: O=C(O)CCCc1ccc(N(CCCl)CCCl)cc1 [chlorambucil] (10 µM)
The morphology score of the first is higher: 0.188 for the first, 0.143 for the second.

Compared with `N[C@@H](CS)C(=O)O` [L-cysteine] (10 µM), `CC(C)Cn1cnc2c(N)nc3ccccc3c21` [imiquimod] (10 µM) is higher in morphology score: 0.0349 for the first, 0.0803 for the second.

First: NCCc1cc[nH]n1 [betazole] (10 µM)
Second: CCOC(=O)c1ncn2c1CN(C)C(=O)c1cc(N=[N+]=[N-])ccc1-2 (10 µM)
The morphology score of the first is lower: -0.0835 for the first, 0.00535 for the second.

Going from `c1ccc2c(c1)Sc1ccccc1N2C[C@H]1CN2CCC1CC2` [levomequitazine] (10 µM) to `C=CCN1CC[C@]23c4c5ccc(O)c4O[C@H]2/C(=N/NC(=O)c2ccccc2)CC[C@@]3(O)[C@H]1C5` [naloxone-benzoylhydrazone] (10 µM), the morphology score falls from 0.0894 to 0.0722.

Going from `CC(C)c1cc(C(=O)N2Cc3ccc(CN4CCN(C)CC4)cc3C2)c(O)cc1O` (10 µM) to `CC(=O)Nc1cccc2c1c(Sc1ccc(Cl)cc1)c(C)n2CC(=O)O` (10 µM), the morphology score rises from 0.185 to 0.187.
